Assay outcomes (PubChem BioAssay)
MCF10A rerep – A quantitative high throughput screen for small molecules that induce DNA re-replication in MCF 10a normal breast cells. MCF 10A DNA re-replication, Hoechst nuclear intensity, 48 h. Potency, µM (series often up to 46.1 µM), without a hit: at the top dose activity, positive = re-replication, actives largely listed as activators. 350,000 tested, 2.9% active; also: potency is read from the fitted curve at half-maximal effect; % of control where 0% means no effect; nearly all actives have a fitted effect of over 50% in size
TDP1 cell noCPT – qHTS for Inhibitors of human tyrosyl-DNA phosphodiesterase 1 (TDP1): qHTS in cells in absence of CPT; DT40 Tdp1-/- hTDP1 cells, no CPT, ATP luminescence, 48 h; Potency, µM (top dose mostly 46.2 µM), without a hit: at the highest dose activity change, negative = growth inhibition, hits mostly inhibitors; 420,000 tested, 15% active; AID 686978, 2013; also: potency is read from the fitted curve at half-maximal effect; % is scaled to controls: 0 for no effect and ±100 for the full control effect; nearly all actives have a fitted effect of over 55% in size
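Compound effects on proliferation are scored in DT40 Tdp1-/-;hTDP1 cells in the absence of CPT. ATP levels (CellTiter-Glo luminescence) are recorded after a ≥48 hr, 37 °C incubation.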
IL1B secr inh – qHTS for Inhibitors of Inflammasome Signaling: IL-1-beta AlphaLISA Primary Screen; 360,000 tested, 4.7% active; THP-1 LPS/ATP IL-1B secretion, AlphaLISA, 16 h; active compounds read low; AID 743279, 2014; activity change, % at 57.5 µM; in the data active = activity change below about -50%; inconclusive = mostly about -30% to -49%; also: % is scaled to controls: 0 for no effect and ±100 for the full control effect
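Secreted IL-1B measured by AlphaLISA bead assay after 16 h compound exposure of THP-1 cells; compounds (final up to 57.5 uM) added 1 h before LPS (250 ng/mL) and ATP (1.25 mM) stimulation; lower signal means less secretion.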
Chronic BCR inh – qHTS Assay to Find Inhibitors of Chronic Active B-Cell Receptor Signaling. ABC-DLBCL IkBa-CBG/CBR reporter, luminescence ratio, 4 h. 340,000 tested, 0.05% active. Potency, µM (top dose mostly 46.1 µM), inactives show top-dose activity change, negative = inhibition, most hits filed as inhibitors; active = well fitted inhibition curve with a large enough effect in the signal ratio, with a control signal flat, not every such curve was filed as active; inconclusive = small, poorly fitted or top-dose-only effect, or effect the other way, or a change in a side signal; the % refers to the signal ratio;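 also: potency is read from the fitted curve at half-maximal effect; plate controls were basal doxycycline-induced cells for no effect and cells given 10 µM MG132 for full effect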
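Cell line TMD8 (human ABC DLBCL), stably expressing tet-inducible CBG68-IkBa fusion and CBR; IMDM/0.5% FBS; cpd up to 46 uM; dox induction, 4 h, 37C/5% CO2; dual luminescence; green/red ratio; MG132 control.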
DT40 TDP1 CPT – qHTS for Inhibitors of human tyrosyl-DNA phosphodiesterase 1 (TDP1): qHTS in cells in presence of CPT. 420,000 tested, 12% active. Potency, µM (series often up to 46.2 µM), inactives show top-dose activity change, negative = growth inhibition, hits mostly inhibitors. chicken DT40 Tdp1-/-;hTDP1 cells + 20 nM CPT, ATP luminescence, 48 h; also: potency is read from the fitted curve at half-maximal effect; % is scaled to controls: 0 for no effect and ±100 for the full control effect; nearly all actives have a fitted effect of over 55% in size
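Chicken DT40 Tdp1-/- cells stably complemented with human TDP1 were seeded at 400 cells/well in medium containing 20 nM camptothecin, exposed to pin-transferred compounds, and grown at 37 °C for at least 48 hr. Viability was read as ATP luminescence.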
SW480 rerep – A quantitative high throughput screen for small molecules that induce DNA re-replication in SW480 colon adenocarcinoma cells; SW480 DNA re-replication, Hoechst DNA content imaging, 48 h; Potency, µM (highest dose often 46.1 µM), for inactives: top-dose re-replication activation, usual class: activators; 340,000 tested, 1.8% active; AID 624297, 2012; also: potency is read from the fitted curve at half-maximal effect; % of control where 0% means no effect; nearly all actives have a fitted effect of over 55% in size
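DNA re-replication was detected as more nuclei of elevated Hoechst intensity after 48 hr exposure to compound (23 nL pinned per well of 250 cells).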
Numbers without * were called inactive; [ ] = another dose, or the depositor's remark. A selection: hits, their analogues and other compounds. The true share with any hit is near 19%. Unless noted, calls follow the shape of the dose curve; as a rule, active = well fitted curve in the direction sought with a large enough effect; inconclusive = small, poorly fitted or top-dose-only effect, or another doubt; inactive = no such curve, though single readings can be large; an effect the other way counts as inactive or inconclusive.

Cc1ccc(NC(=O)c2ccc(S(=O)(=O)NCC3CCCO3)cc2)cc1 (centres undefined) was read as MCF10A rerep inconclusive, TDP1 cell noCPT -16%, IL1B secr inh 33, Chronic BCR inh 18%, DT40 TDP1 CPT -15% and SW480 rerep 1%.
For COc1ccc(-c2cc([C@H]3[C@H]4C=CC[C@@H](C)[C@@H]4C(=O)N3Cc3ccccc3)ccc2F)cc1OC the results were MCF10A rerep inconclusive, TDP1 cell noCPT 13µM*, IL1B secr inh -7, Chronic BCR inh 10%, DT40 TDP1 CPT 23µM* and SW480 rerep 10%.
COc1cc(OC)nc(Nc2nc(CN)cs2)n1 was read as TDP1 cell noCPT inconclusive, IL1B secr inh -3 and DT40 TDP1 CPT -30%.
`COc1ccc(CC2NCCC3=CC(=O)CCC32)cc1O` (centres undefined) gave MCF10A rerep -30% and SW480 rerep -15%.
Screening CCCNC(=O)c1ccccc1NC(=O)COc1cccc2c1OC(C)(C)C2 returned MCF10A rerep inconclusive, TDP1 cell noCPT 18µM*, IL1B secr inh 1, Chronic BCR inh -1%, DT40 TDP1 CPT inconclusive and SW480 rerep 10%.
For C=CCNC(=S)N1CCN(Cc2ccc3c(c2)OCO3)CC1 the results were MCF10A rerep -5%, TDP1 cell noCPT -30%, IL1B secr inh -1, Chronic BCR inh inconclusive, DT40 TDP1 CPT 1% and SW480 rerep 0%.
CCCN1CCN(c2ncnc3sc(C(=O)Nc4cccc(Cl)c4C)c(C)c23)CC1 was read as TDP1 cell noCPT 21µM* and DT40 TDP1 CPT inconclusive.
For CC(C)(C)NC(=O)c1cccc(NC(=O)c2ccco2)c1 the results were MCF10A rerep -1%, TDP1 cell noCPT -22%, IL1B secr inh -6, Chronic BCR inh -9%, DT40 TDP1 CPT -27% and SW480 rerep -4%.
Screening COc1cccc(/C=C2\Oc3cc(OC(=O)N4CCOCC4)ccc3C2=O)c1 returned MCF10A rerep 2%, TDP1 cell noCPT inconclusive, IL1B secr inh -3, Chronic BCR inh -13%, DT40 TDP1 CPT inconclusive and SW480 rerep -2%.
Screening CN1CCN(S(=O)(=O)c2ccc(Nc3ccc(F)cc3)c([N+](=O)[O-])c2)CC1 returned MCF10A rerep inconclusive, TDP1 cell noCPT inconclusive, IL1B secr inh 20, Chronic BCR inh 0%, DT40 TDP1 CPT -16% and SW480 rerep 29µM*.
For CCOC(=O)c1c(CN2CCCCC2)n(C)c2cc(Br)c(O)cc12 the results were MCF10A rerep 23%, TDP1 cell noCPT 9.2µM*, IL1B secr inh 11, Chronic BCR inh inconclusive, DT40 TDP1 CPT 2.3µM* and SW480 rerep 10%.
`C[C@@H]1CN([C@H](C)CO)C(=O)c2cc(-c3ccc(C(=O)N(C)C)cc3)cnc2O[C@@H]1CN(C)C(=O)c1cccnc1` gave TDP1 cell noCPT 8%, IL1B secr inh 6 and DT40 TDP1 CPT 4%.
`COc1cc2c(cc1OC)C(COc1ccccc1OC)N(C(=O)c1ccc(S(=O)(=O)N3CCCC3)cc1)CC2` (centres undefined) gave TDP1 cell noCPT inconclusive, Chronic BCR inh 0% and DT40 TDP1 CPT 16µM*.
`O=C1N=C(N2CCN(c3ccccc3)CC2)S/C1=C/c1cccs1` gave MCF10A rerep 1%, TDP1 cell noCPT inconclusive, IL1B secr inh -58*, Chronic BCR inh inconclusive, DT40 TDP1 CPT -20% and SW480 rerep -4%.
`COc1ccc(-n2cc(CNCCCN3CCCC3=O)c(-c3ccccc3Cl)n2)cc1` gave MCF10A rerep 1%, TDP1 cell noCPT 16µM*, IL1B secr inh inconclusive, Chronic BCR inh inconclusive, DT40 TDP1 CPT 16µM* and SW480 rerep -10%.
For O=C(CCl)N1c2ccccc2Sc2ccc3ccccc3c21 the results were TDP1 cell noCPT 2.3µM*, IL1B secr inh -104* and DT40 TDP1 CPT 3.7µM*.
CC(NC(=O)OCc1ccccc1)C(=O)NCC(=O)NC(Cc1ccc(OC(C)(C)C)cc1)C(=O)OC(C)(C)C (centres undefined) was read as MCF10A rerep 4%, TDP1 cell noCPT 12µM*, IL1B secr inh -4, Chronic BCR inh -14%, DT40 TDP1 CPT 21µM* and SW480 rerep -1%.
Screening CCCCCCCCCCCCN1[C@@H](CC(C)=O)c2cc(C(F)(F)F)ccc2S1(=O)=O returned MCF10A rerep 12%, TDP1 cell noCPT inconclusive, IL1B secr inh 43, DT40 TDP1 CPT inconclusive and SW480 rerep -4%.
`CN1CCN(C(=O)Cn2c(=O)oc3cc(S(=O)(=O)NCc4ccccc4)ccc32)CC1` gave MCF10A rerep 29%, TDP1 cell noCPT -26%, IL1B secr inh -1, Chronic BCR inh -2%, DT40 TDP1 CPT inconclusive and SW480 rerep 1%.
`CC1(C(=O)N2Cc3ccccc3C2)CCN1C(=O)C1(c2ccccc2)CC1` (centres undefined) gave TDP1 cell noCPT 21µM*, IL1B secr inh 18 and DT40 TDP1 CPT inconclusive.
`CCOc1cc(/C=C2/N=C(c3ccc4c(c3)OCO4)OC2=O)ccc1OC(C)=O` gave MCF10A rerep 3%, TDP1 cell noCPT inconclusive, IL1B secr inh -23, Chronic BCR inh -1%, DT40 TDP1 CPT inconclusive and SW480 rerep -11%.
COc1ccc(-n2c(CN3CCOCC3)nc3ccc([N+](=O)[O-])cc3c2=O)c(OC)c1 was read as MCF10A rerep 3%, TDP1 cell noCPT -7%, IL1B secr inh 43, Chronic BCR inh inconclusive, DT40 TDP1 CPT -13% and SW480 rerep -11%.
O=C(c1cccc(Cl)c1)N1CCCC(Cn2cc(C(=O)N3CCCC3)nn2)C1 (centres undefined) was read as TDP1 cell noCPT -13% and DT40 TDP1 CPT 5%[9.04 µM].
CCOc1ccc(OCCC(=O)Nc2ccc(N3CCOCC3)cc2N2CCOCC2)cc1 was read as TDP1 cell noCPT -20%, IL1B secr inh -26 and DT40 TDP1 CPT -1%.
COc1ccc(-c2sc(Nc3ccccc3)n[n+]2C)c(C)c1C was read as MCF10A rerep inconclusive, TDP1 cell noCPT 21µM*, IL1B secr inh 89, Chronic BCR inh -2%, DT40 TDP1 CPT 21µM* and SW480 rerep 22%.
Nc1ncnc(Oc2cccc3cccnc23)c1[N+](=O)[O-] was read as MCF10A rerep -35%, TDP1 cell noCPT inconclusive, IL1B secr inh -1, Chronic BCR inh inconclusive, DT40 TDP1 CPT inconclusive and SW480 rerep inconclusive.
